Data taken from article PMC5540273 (PLoS ONE, 2017).

Tests used:
Settings in all cases: concentration: 1 μM,replicates: in singlicate; n = 1
[1] = test system: T1, NIM1
T1 construct: gene MGC42105

[2] = test system: NLK
[3] = test system: T2, OSR1
T2 construct: gene OXSR1

[4] = test system: PAK1
[5] = test system: PAK2
[6] = test system: PAK3
[7] = test system: PAK4
[8] = test system: PAK6
[9] = test system: PAK7
[10] = test system: T3, PCTK1
T3 construct: gene CDK16

[11] = test system: T4, PCTK2
T4 construct: gene CDK17

[12] = test system: T5, PCTK3
T5 construct: gene CDK18

[13] = test system: PDGFRA
[14] = test system: PDGFRB
[15] = test system: PDPK1
[16] = test system: PFTAIRE2
[17] = test system: T6, PFTK1
T6 construct: gene CDK14

[18] = test system: PHKG1
[19] = test system: PHKG2
[20] = test system: PIK3C2B
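Further: KINOMEscan kinase panel screen.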

Structure (SMILES)	%Inh [1]	%Inh [2]	%Inh [3]	%Inh [4]	%Inh [5]	%Inh [6]	%Inh [7]	%Inh [8]	%Inh [9]	%Inh [10]	%Inh [11]	%Inh [12]	%Inh [13]	%Inh [14]	%Inh [15]	%Inh [16]	%Inh [17]	%Inh [18]	%Inh [19]	%Inh [20]
NC(=O)c1ccc(-c2cc3ncnc(SCC(=O)O)c3s2)cc1	0%	0%	0%	0%	0%	0%	0%	0%	0%	0%	0%	2%	71%	80%	0%	0%	7%	0%	1%	0%
CC(=O)c1c(-c2ccncc2)[nH]c(-c2ccncc2)c1C [GW493036]	8%	18%	3%	15%	19%	20%	0%	2%	0%	4%	0%	54%	0%	7%	0%	0%	26%	0%	0%	0%
Cc1cccc2c(-c3ccncc3)c(-c3ccc(F)cc3)nn12.Cl [GW461487]	10%	65%	0%	24%	8%	100%	0%	0%	0%	0%	0%	0%	0%	14%	0%	9%	11%	0%	0%	0%
O=C(Nc1ccc(Oc2ccc3nc(NC(=O)C4CC4)cn3n2)c(F)c1)c1cccn(-c2ccccc2)c1=O	0%	0%	0%	0%	0%	0%	0%	0%	0%	0%	5%	5%	96.3%	100%	0%	0%	0%	61%	0%	0%
CNC(=O)c1ccccc1Nc1nc(Nc2cccc(CS(C)(=O)=O)c2)ncc1C.O=CO [GSK1520489]	97.4%	39%	28%	64%	52%	97.8%	55%	79%	85%	6%	0%	18%	94%	99.9%	49%	0%	16%	63%	49%	0%
CC(C)c1nc(-c2cccc(NS(=O)(=O)c3ccccc3)c2)c(-c2ccnc(Nc3ccc4c(c3)CN(C)CC4)n2)s1 [GSK1649598]	29%	98.1%	14%	39%	25%	88%	0%	10%	3%	100%	100%	100%	91.2%	100%	0%	85%	78%	0%	45%	20%
FC(F)(F)c1cc(Br)cc(Nc2nccc(-c3cnn4ncccc34)n2)c1 [GW810578]	0%	0%	2%	11%	45%	27%	22%	20%	6%	3%	21%	31%	64%	98.4%	5%	0%	14%	16%	0%	0%
CC(=O)Nc1ccc(-c2cc3ncnc(SCC(=O)O)c3s2)cc1	0%	0%	7%	0%	0%	0%	0%	0%	8%	28%	0%	24%	64%	88%	0%	4%	0%	21%	3%	6%
CN(c1ccc2c(c1)nc(NCc1ccc(F)cc1)n2C)c1ccnc(Nc2ccc(CS(C)(=O)=O)cc2)n1.Cl [GW813244]	0%	0%	0%	10%	35%	12%	15%	0%	0%	0%	0%	0%	99%	100%	0%	14%	0%	0%	0%	0%
COc1cccc(C2=C(Nc3cccc(Cl)c3)C(=O)NC2=O)c1 [SB-341556]	3%	5%	27%	4%	19%	100%	0%	0%	8%	9%	0%	6%	0%	17%	0%	8%	0%	0%	0%	0%
CCN1CCN(CCCC(=O)Nc2n[nH]c3nc(-c4ccc(O)cc4)c(Br)cc23)CC1 [SB-731579]	3%	0%	0%	0%	33%	36%	61%	0%	7%	56%	40%	41%	39%	99.4%	0%	11%	31%	0%	2%	0%
COc1cc2ncn(-c3cc(OCC4CCCCC4)c(C(N)=O)s3)c2cc1OC [GSK204559]	3%	0%	15%	9%	17%	18%	0%	0%	1%	3%	0%	21%	2%	66%	17%	34%	24%	4%	18%	0%
Cc1ccc(CC(=O)N2CCc3cc(-c4cn(C)c5ncnc(N)c45)ccc32)cc1 [GSK2634758]	13%	1%	0%	0%	0%	49%	0%	100%	0%	0%	0%	0%	39%	96.4%	57%	9%	17%	0%	0%	40%
COc1cc(Nc2nccc(N3CCC(NC(=O)c4cccc(C#N)c4)C3)n2)cc(OC)c1OC (stereo not shown) [GSK1379751]	16%	7%	2%	2%	0%	0%	0%	0%	1%	0%	0%	0%	0%	70%	0%	0%	3%	0%	0%	0%
CSc1nccc(-c2c(-c3ccc(F)cc3)ncn2CCCN2CCOCC2)n1.Cl [SB-217146]	0%	0%	0%	3%	43%	0%	10%	0%	0%	0%	0%	0%	0%	12%	10%	0%	0%	11%	0%	0%
CS(=O)c1ccc(-c2coc3ccc(-c4n[nH]c(=O)o4)cc23)cc1 (stereo not shown)	7%	11%	83%	0%	36%	18%	4%	5%	19%	14%	2%	0%	10%	0%	0%	0%	4%	0%	6%	8%
Cn1ccc2ncnc(Oc3ccc(NC(=O)Nc4cccc(C(F)(F)F)c4)c(Cl)c3)c21	0%	25%	0%	10%	17%	21%	15%	1%	1%	0%	0%	8%	98.6%	100%	0%	3%	10%	0%	3%	0%
CC(C(=O)NC1CCN(c2ccnc(Nc3ccc(F)cc3)n2)C1)c1ccc(Cl)cc1 (stereo not shown) [GSK1379713]	17%	0%	5%	5%	2%	0%	0%	0%	0%	3%	0%	12%	3%	7%	0%	24%	2%	0%	0%	0%
N#Cc1cccc(C(=O)NC2CCN(c3ccnc(Nc4ccc(F)cc4)n3)C2)c1 (stereo not shown) [GSK1379708]	16%	0%	6%	0%	4%	0%	0%	27%	0%	1%	0%	0%	0%	23%	13%	2%	11%	0%	0%	0%
COc1cc2c(Nc3ccc(NC(=O)c4ccccc4)cc3)ncnc2cc1OCCCN1CCOCC1 [GSK301329]	16%	7%	20%	0%	3%	30%	0%	5%	0%	3%	0%	28%	24%	55%	0%	10%	12%	0%	0%	0%
NC(=O)Nc1sc(-c2ccc(F)cc2)cc1C(N)=O [GW789449]	14%	0%	16%	0%	4%	24%	11%	12%	1%	0%	100%	0%	5%	54%	13%	16%	0%	1%	0%	40%

Structure (SMILES)	%Inh [1]	%Inh [2]	%Inh [3]	%Inh [4]	%Inh [5]	%Inh [6]	%Inh [7]	%Inh [8]	%Inh [9]	%Inh [10]	%Inh [11]	%Inh [12]	%Inh [13]	%Inh [14]	%Inh [15]	%Inh [16]	%Inh [17]	%Inh [18]	%Inh [19]	%Inh [20]
Cc1ccc(Nc2ccnc(Nc3ccc4c(c3)CS(=O)(=O)C4)n2)cc1O.Cl [GW579362]	17%	97.5%	46%	26%	29%	20%	0%	28%	56%	17%	35%	16%	92.8%	100%	38%	15%	27%	0%	1%	4%
COC(=O)Nc1nc2cc(Oc3ccc(NC(=O)Nc4cc(C(F)(F)F)ccc4Cl)cc3)ccc2[nH]1.Cl [GW697465]	26%	2%	10%	36%	29%	25%	0%	0%	2%	0%	11%	26%	86%	100%	0%	80%	39%	1%	0%	0%
Cl.Nc1n[nH]c2cc(-c3ccccn3)ccc12 [GSK2189892]	0%	0%	11%	9%	2%	0%	0%	2%	16%	0%	13%	0%	0%	16%	0%	5%	6%	0%	0%	0%
O=C(Nc1n[nH]c2cc(-c3ccco3)ccc12)C1CC1 [SB-737447]	0%	4%	12%	0%	48%	0%	1%	0%	8%	36%	31%	28%	30%	59%	0%	0%	1%	0%	3%	6%
COc1cc2nccc(Nc3ccc(Oc4ccccc4)cc3)c2cc1OC.Cl [GI261656]	5%	0%	0%	0%	0%	0%	0%	0%	3%	0%	0%	0%	77%	92%	0%	5%	9%	0%	6%	0%
CC(C)S(=O)(=O)N1CCN(Cc2ccc3c(c2)nc(NC(=O)c2ccsc2)n3C[C@H](O)c2ccccc2)CC1 [GW635815]	20%	0%	10%	22%	27%	15%	44%	9%	35%	0%	0%	4%	0%	38%	4%	19%	0%	64%	43%	0%
CS(=O)(=O)c1cccc(CNc2nc(Nc3ccc4c(c3)[C@@H]3C[C@@H]4CNC3=O)ncc2C(F)(F)F)c1	0%	0%	48%	5%	12%	0%	0%	18%	20%	0%	0%	0%	9%	73%	0%	18%	0%	0%	0%	0%
CN(c1cccc(CNc2nc(Nc3ccc4c(c3)CC(=O)N4)ncc2C(F)(F)F)c1)S(C)(=O)=O	0%	8%	0%	15%	42%	0%	11%	14%	13%	0%	2%	4%	34%	72%	65%	10%	17%	40%	18%	0%
CCNCC(Cc1ccccc1)NC(=O)c1cc(Br)c(-c2ccnc3[nH]ccc23)s1.Cl.Cl (stereo not shown) [GSK1383280]	20%	0%	8%	26%	40%	62%	44%	60%	78%	0%	15%	0%	51%	75%	0%	0%	21%	27%	20%	0%
CCOC(=O)N1CCC(n2cnc(-c3ccc(F)cc3)c2-c2ccnc(N)n2)CC1 [SB-219952]	31%	92.7%	1%	3%	26%	9%	28%	6%	11%	0%	9%	32%	14%	23%	7%	25%	17%	0%	0%	56%
Cl.Cl.NC[C@H](CC1CCCCC1)NC(=O)c1ccc(-c2ccnc3[nH]ccc23)s1 [GSK1581428]	14%	12%	19%	22%	38%	94.8%	34%	62%	68%	6%	0%	0%	80%	97.3%	18%	32%	31%	36%	13%	0%
C[C@@H]1CNc2c(sc3ccc4nc(-c5ccc(O)cc5)ccc4c23)C(=O)N1	26%	8%	0%	20%	32%	0%	9%	17%	0%	0%	0%	4%	42%	56%	0%	18%	8%	31%	0%	16%
Cc1ccn2nc(-c3ccc(F)cc3)c(-c3ccncc3)c2c1.Cl [GW457859]	20%	79%	0%	0%	0%	0%	0%	0%	21%	0%	18%	7%	0%	33%	0%	7%	24%	0%	11%	0%
CCCC(=O)Nc1n[nH]c2ncccc12 [SB-601436]	0%	0%	0%	0%	17%	0%	0%	0%	0%	0%	0%	0%	0%	0%	0%	14%	9%	0%	0%	0%
Cc1ccc2c(-c3ccnc(Nc4ccc(C(F)(F)F)cc4)n3)cnn2n1 [GW819776]	3%	24%	0%	1%	50%	18%	0%	0%	0%	6%	12%	0%	0%	45%	0%	12%	0%	18%	0%	0%
Cc1nnc(-c2ccc3occ(-c4ccc(S(C)=O)cc4)c3n2)o1 (stereo not shown)	0%	55%	0%	4%	0%	0%	0%	3%	0%	0%	2%	0%	0%	0%	2%	0%	0%	0%	16%	0%
O=C(Nc1cccc(C(F)(F)F)c1)c1cccc(Oc2ccc3nccn3n2)c1	44%	0%	0%	0%	0%	20%	8%	1%	0%	21%	0%	0%	98.5%	99.9%	13%	0%	0%	33%	0%	99.3%
c1ccc(Oc2ccc(Nc3ccnc4ccc(-c5ccccn5)cc34)cc2)cc1 [GW407034]	17%	13%	57%	20%	11%	0%	0%	0%	7%	8%	0%	17%	0%	34%	0%	0%	15%	0%	0%	4%
OCCn1cc(-c2cnc3nnn(Cc4ccc5ncccc5c4)c3n2)cn1	0%	0%	0%	6%	13%	0%	11%	0%	0%	0%	0%	0%	0%	0%	0%	0%	0%	5%	0%	0%
COc1ccc(Nc2nccc(N3CCC(NC(=O)c4cccc(C#N)c4)C3)n2)cc1 (stereo not shown) [GSK1379730]	0%	0%	0%	0%	0%	24%	0%	0%	0%	3%	0%	3%	0%	4%	26%	0%	0%	0%	0%	0%
